Source: PubChem BioAssay (National Center for Advancing Translational Sciences (NCATS))
This is a sample that favours compounds with a hit; in the whole collection about 9.2% have one here.
ELG1 genotox: genotoxicity induction in ELG1-luciferase HEK293T cells | HEK293T ELG1-luciferase reporter, luminescence, 16 h | Potency, µM (highest dose often 46 µM), for the others: top-dose activity change, positive = activation, hits mostly activators | 330,000 tested, 1.3% active | AID 504466; further: % of control where 0% means no effect; nearly all actives have a fitted effect of over 60% in size
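Screening used a luciferase reporter fused to human ELG1 in HEK293T cells. Luminescence was read on a CCD plate imager after 16 hr exposure and 30 min ONE-Glo incubation.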
Rab9 prom act: activates the Rab9 promoter; Huh7 Rab9 promoter-luciferase reporter, luminescence, 24 h; Potency, µM (doses to about 9.22 µM), without a hit: at the top dose activation, negative = inhibition, usual class: activators; 320,000 tested, 2.8% active; further: % of control where 0% means no effect; nearly all actives have a fitted effect of over 60% in size
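Luminescence read-out: Huh7 cells stably expressing Rab9-luciferase, treated 24 h with compound at 37 °C, then lysed with luciferase reagent for 10 min at ambient before reading.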
ELG1 repair inh: ELG1-dependent DNA repair inhibition; HEK293T ELG1-luciferase reporter, luminescence, 16 h; DNA damage induced by 5-fluorouridine; Potency, µM (doses to about 46.1 µM), without a hit: at the highest dose activity change, negative = inhibition, usual class: inhibitors; AID 504467; 330,000 tested, 2.3% active; further: on the % scale 0 is the no-effect control and ±100 the full control effect; nearly all actives have a fitted effect of over 55% in size
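Reporter activity after DNA damage by 5-fluorouridine is monitored. Compound-treated cells incubate 16 hr at 37 °C, then ONE-Glo is added for 30 min before luminescence reading.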
FLuc counter: counter-screen for miR-21 project: firefly luciferase inhibitors or activators. AID 588342. 360,000 tested, 6.9% active. purified FLuc, Km substrates, luminescence inhibition. P08659. Potency, µM (titrated, usually from 57.5 µM), for inactives: top-dose activity change, negative = inhibition, actives largely listed as inhibitors;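 further: plate controls were vehicle for no effect and reference inhibitor for full effect; nearly all actives have a fitted effect of over 55% in size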
Target sequence (P08659 whole entry, looked up): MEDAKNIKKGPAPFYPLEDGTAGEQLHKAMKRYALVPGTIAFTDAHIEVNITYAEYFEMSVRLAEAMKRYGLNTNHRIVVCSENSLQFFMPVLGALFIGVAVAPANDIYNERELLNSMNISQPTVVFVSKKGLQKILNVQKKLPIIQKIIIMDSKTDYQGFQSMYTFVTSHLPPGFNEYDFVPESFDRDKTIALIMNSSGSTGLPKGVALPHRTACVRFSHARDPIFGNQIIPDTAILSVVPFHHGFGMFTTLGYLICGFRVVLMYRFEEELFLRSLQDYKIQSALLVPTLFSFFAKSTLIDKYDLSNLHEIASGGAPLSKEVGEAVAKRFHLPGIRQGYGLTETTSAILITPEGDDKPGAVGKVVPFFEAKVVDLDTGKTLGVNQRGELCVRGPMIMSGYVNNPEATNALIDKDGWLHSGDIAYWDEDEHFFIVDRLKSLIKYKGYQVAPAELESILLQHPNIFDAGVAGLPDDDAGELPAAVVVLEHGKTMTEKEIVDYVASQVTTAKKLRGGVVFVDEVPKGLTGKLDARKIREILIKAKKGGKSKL
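Biochemical qHTS of compounds, final roughly 60 µM downward over six points, against 10 nM purified firefly luciferase using Km concentrations of substrates (10 uM D-luciferin, 10 uM ATP) in Tris acetate pH 7.5 buffer; luminescence output.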
SMN2 splice enh: SMN2 splice variant enhancement; HEK293 SMN2-luciferase splicing reporter, luminescence, 30-36 h; 210,000 tested, 2.8% active; Potency, µM (doses to about 46.1 µM), for the others: at the top dose activity change, positive = activation, usual class: activators; further: % of control where 0% means no effect; nearly all actives have a fitted effect of over 55% in size
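HEK293 cells carry an SMN2 […]–luciferase reporter in which exon 7 inclusion puts luciferase in frame. Cells were plated 10-12 h before compound addition, then incubated 30-36 h at 37C. ONE-Glo luminescence was read; sodium butyrate at 4.5 mM final served as control.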
NPC1 promoter act: activators of NPC1 promoter. AID 485313. Potency, µM (series often up to 9.22 µM), for inactives: at the highest dose activation, hits mostly activators. 320,000 tested, 2.4% active. Huh7 NPC1 promoter luciferase reporter, 24 h; further: % of control where 0% means no effect; nearly all actives have a fitted effect of over 60% in size
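Compounds in DMSO were transferred onto Huh7 NPC1-luciferase reporter cells pre-incubated 2 h; after 24 h at 37 °C, Amplite reagent was dispensed and luminescence recorded 10 min later.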
Active calls of the source: *; u = inconclusive; x = not tested or not shown; [ ] = another dose, or the depositor's remark. The call rests on the fitted dose curve; in most records, active means well fitted curve in the direction sought with a large enough effect; inconclusive means small, poorly fitted or top-dose-only effect, or another doubt; inactive means no such curve, though single readings can be large; an effect the other way counts as inactive or inconclusive. Potency means the concentration at half of the fitted maximal effect.

SMILES | ELG1 genotox | Rab9 prom act | ELG1 repair inh | FLuc counter | SMN2 splice enh | NPC1 promoter act
Cc1nn(C(C)(C)C)c(N)c1-c1ccccc1 | 2% | 0% | 0% | -14% | -43% | 0%
COC1CCN(Cc2cn(Cc3ccccc3)nc2-c2cc3ccccc3o2)CC1 | -5% | 2% | 21µM* | -2% | x | 0%
COc1ccc(NC(=O)Nc2ccc([N+](=O)[O-])cc2)cn1 | 7% | 29% | 21% | -15% | x | 22%
O=C(C1CCC(Cn2c(=S)[nH]c3ccccc3c2=O)CC1)N1CCN(c2ccccn2)CC1 (stereo unspecified) | -20% | -8% | 5.2µM* | 7% | -111% | -6%
O=C(O)C1CCCCC1C(=O)NCc1ccc(Cl)c(Cl)c1 (stereo unspecified) | 5% | 4% | u | -20% | x | 3%
COc1ccc(CC(=O)NCc2nnc(SCC(=O)Nc3ccccc3)n2C)cc1 | -2% | 3% | -6% | u | 0% | -6%
Cc1csc2c(N3CCN(C(=O)NC(C)(C)C)CC3)ncnc12 | -9% | -8% | u | -2% | x | -4%
COc1cc2nc(NCCc3ccc(Cl)cc3)n3nc(-c4ccccc4)nc3c2cc1OC | x | x | x | -7% | -4% | x
Cc1ccccc1/C=N/Nc1ccnc2cc(Cl)ccc12 | -5% | 1% | u | u | -15% | 2%
CC(C)(C)C(=O)NNc1nc(-c2ccccc2)c2cc(Br)ccc2n1 | 1% | -2% | 1% | 7% | -22% | 0%
CCOc1cc2sc(N3CCC(C(=O)Nc4ccc(C)cc4C)CC3)nc2cc1Br | x | x | x | 15µM* | u | x
COc1ccc(-c2cccc(C(=O)NCC(=O)O)c2)cc1 | u | 25% | u | 13µM* | u | 15%
O=C(COC(=O)c1cccnc1Cl)NCc1ccco1 | 4% | -9% | 8% | -2% | 14% | -1%
CC(=O)c1ccc(NC(=O)c2cccc(NC(=O)c3ccccc3)c2)cc1 | 10% | 29% | u | u | x | 16%
COC(=O)[C@@]12CCCN1[C@H](c1ccc(-c3ccc(Cl)c(Cl)c3)c(OC)c1)[C@H]1C(=O)N(C)C(=O)[C@H]12 | -2% | x | u | x | x | x
O=C(Nc1ccc(F)c(Cl)c1)C1CCCN(c2ncnc3onc(-c4ccc(F)cc4)c23)C1 (stereo unspecified) | x | x | x | -2% | x | x
CN(C)C(=O)CSc1nc2ccccc2n1Cc1ccccc1 | 2% | -8% | 12% | -3% | -7% | -1%
NC(=O)[C@@H]1CC2(CC(c3cccc(NC(=O)COc4ccc(Cl)cc4)c3)=NO2)CN1C(=O)COc1ccc(Cl)cc1 (stereo partly specified) | -15% | -18% | u | 12µM* | x | -9%
CCOn1c(=O)c(-c2cccc(Br)c2)[n+]([O-])c2ccccc21 | 1% | -6% | -5% | -2% | x | -6%
Cn1cccc1C(=O)OCC(=O)Nc1ccc2c(c1)OCO2 | u | 2.8µM* | u | 17µM* | u | 3.5µM*
Cc1[nH]n(-c2cccc3ccccc23)c(=O)c1/C=N/NC(=O)c1cccc([N+](=O)[O-])c1 | 2% | -9% | u | u | -78% | -4%
Cc1nc2ccc(Oc3ccccc3)cc2s1 | 5% | 12% | u | 17µM* | x | 15%
Cc1ccc(NC(=O)CCc2nc3ccccc3s2)c(O)c1 | -1% | -3% | 7% | -17% | -8% | 11%
CCN(CC)c1cccc(OCC(=O)N2c3ccccc3CC2C)c1 (stereo unspecified) | -6% | 8% | -15% | u | x | 1%
CCOc1cc(/C=C(\C#N)C(=O)Nc2ccccn2)ccc1O | 9% | 1% | 5% | 17µM* | x | -7%
SMILES | ELG1 genotox | Rab9 prom act | ELG1 repair inh | FLuc counter | SMN2 splice enh | NPC1 promoter act
O=C(N/N=C\c1ccc([N+](=O)[O-])o1)c1cncc(Br)c1 | -8% | -8% | 16µM* | 2% | x | 2%
Cc1cccc(/C(N)=N/OC(=O)CCC2CCCCC2)c1 | u | 10% | u | 6µM* | 21% | 14%
COc1ccc(/C=C2\CCc3ccccc3C2=O)cc1Cn1cccn1 | u | 2% | -3% | 5.4µM* | -12% | 1%
Cc1ccc(C(=O)Nc2nc3ccccc3c(=O)s2)cc1 | u | 1.3µM* | u | 0.76µM* | u | u
CCC(=O)Nc1cccc(-c2nnc(SCC(=O)NCc3ccco3)n2C)c1 | 0% | -2% | -9% | -2% | 2% | -2%
COc1cccc(C(=O)Nc2c(C(=O)N3CCN(c4ccc(F)cc4)CC3)oc3ccccc23)c1 | x | x | x | -4% | x | x
S=c1[nH]nc(-c2cccs2)n1/N=C/c1cn(-c2ccccc2)nc1-c1ccccc1 | 1% | 5% | u | 3.4µM* | x | 12%
O=C(CSc1nnc(Cc2ccccc2)n1Cc1ccco1)NC12CC3CC(CC(C3)C1)C2 | -13% | -2% | u | 1% | -65% | 0%
CCOC(=O)c1ccc(NC(=O)CN2C(=O)CSCC2=O)cc1 | 6% | 6% | 21% | 15µM* | -5% | 1%
O=C1OC(Nc2nc3ccccc3s2)c2ccccc21 (stereo unspecified) | 0% | 7% | u | 11µM* | -16% | -4%
O=C(NC1CCCC1)c1cccc(Cl)c1 | -3% | 6% | 8% | -1% | 5% | 4%
CCN(CC)c1ccc2cc(-c3nnc(-c4ccncc4)o3)c(=O)oc2c1 | u | u | u | u | 11µM* | u
Oc1[nH]c(=S)sc1C=C1N=c2ccccc2=N1 | u | 27% | u | 6µM* | x | u
COc1cc2nc(Nc3cccc(C)c3)nc(N)c2cc1OC | x | x | x | 5.4µM* | 7% | x
Cc1ccc(S(=O)(=O)N(C)C)cc1NC(=O)COC(=O)/C=C/c1ccc2ccccc2n1 | -3% | 19% | u | 8.5µM* | x | 23%
Cc1cccc(N2CCN(C(=O)c3ccc4nc(N5CCC(C)CC5)sc4c3)CC2)c1C | x | x | x | u | 13% | x
CN(C)S(=O)(=O)c1ccc(Cl)c(NC(=O)CN2CCN(Cc3ccc4c(c3)OCO4)CC2)c1 | -8% | -10% | 21µM* | 3% | x | 2%
COc1ccc(C(=O)N/N=C/c2ccc(OC(=O)c3ccccc3)cc2)cc1 | u | 6% | u | 0% | -10%[1.84 µM] | 1%
Cc1cc(N)n2ncc(-c3ccc(F)cc3)c2n1 | 16µM* | 3.2µM* | u | 11µM* | u | u
O=[N+]([O-])c1ccc(O)c(C(C#Cc2ccccc2)N2CCOCC2)c1 (stereo unspecified) | 1% | 18% | u | u | x | 4%
O=C(COC(=O)c1ccc(-c2nnc(-c3ccccc3)o2)cc1)c1ccccc1 | u | 0.56µM* | u | 4% | 2.8µM* | 0.56µM*
